Our source for the growth values is PubChem BioAssay (NCI).

Assay in all cases: NCI-60 one-dose screen, 48 h (100 = growth as untreated, 0 = no growth, -100 = all killed)
Conditions in all cases: 10 µM unless noted

Assay [1] relates to DU-145 prostate.
The test system of assay [2] is K-562 leukemia.
Assay [3] has as its system MALME-3M melanoma.
The subject of assay [4] is MDA-MB-231 breast.
In assay [5] the test system is RXF 393 renal.
The subject of assay [6] is SF-268 CNS.
The subject of assay [7] is SF-295 CNS.
Assay [8] relates to SF-539 CNS.
The test system of assay [9] is UACC-257 melanoma.
Assay [10] relates to M14 melanoma.

The panel holds about 83,000 compounds, 20% with a hit somewhere; the sample as a whole holds those more often.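 96-well plates, one dose, 48 hours. Percent growth reported; active if below 10.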 Unmarked numbers belong to inactive results. Active and inactive are the calls of the source.

With `Cc1ccc(S(=O)(=O)NNC(=O)/C(=C\c2ccc(Cl)cc2)c2nc3ccccc3s2)cc1`, the growth is 101% in assay [1]; 84% in assay [2]; 98.6% in [3]; 95.6% in assay [4]; 101% in assay [5]; 91.9% in [6]. Besides, the growth in assay [7] was 103%; in [8] it was 104%; in assay [9], 98%; in [10], 86%.

`CCCNC(=O)Oc1ccc(/C(=C(\C)c2ccccc2)c2ccc(OCCCN(C)C)cc2)cc1`: the growth in [1] is 89.7%; in assay [2] it was 11.5%; in [3], 40.8%; in assay [4] it was 59.4%; in assay [5] it was 71.1%; in assay [6], 71.8%. Besides, the growth in assay [7] was 64%; in assay [8], 63.9%; in assay [9] it was 8.5% (active); in assay [10], 25.2%.

As for `O=S(=O)(NCCCNc1nccc(-c2c(-c3cccc(O)c3)nc3occn23)n1)c1ccc(Cl)cc1`, the growth in assay [1] is 95.4%; in [2], 55.6%; in assay [3], 10.7%; in assay [4], 61.8%; in [5] it was 77.9%; in assay [6], 87.4%. The growth in assay [7] was 116%; in assay [8] it was 108%; in assay [9] it was 12.7%; in assay [10], 24.3%.

Take `N/C(=N\C(N)=N\c1nc2ccccc2s1)c1cccc(Cl)c1`: the growth in assay [1] is 89.6%; in assay [2], 72.8%; in [3], 102%; in [4] it was 73.7%; in assay [5], 115%; in assay [6] it was 83.6%. Further, the growth was 12% in assay [7], 99.2% in [8], 113% in assay [9] and 96.1% in [10].

For `Cc1cccc(NC(=O)Nc2ccc(-n3cnc4cc(-c5ccc(O)cc5)ccc43)cc2)c1`, the growth in [1] is 33.9%; in assay [2], 14.2%; in assay [3], 28.4%; in assay [4], 47.3%; in [5], 58.4%; in [6] it was 42.3%. Further, the growth in [7] was 18.4%; in assay [8], 29.1%; in assay [9], 32.3%; in assay [10], 21.4%.

For the molecule `COc1cc2c(=O)n(CCCN(C)C)c3c4cc5c(cc4ccc3c2cc1OC)OCO5`, the growth is 63.5% in [1]; 56.3% in [2]; 67.8% in assay [3]; 67% in [4]; 45.3% in assay [5]; 50.4% in assay [6]. For the same molecule, the growth is 42.5% in [7], 46.2% in assay [8], 93.1% in assay [9] and 66.6% in [10].

For `CCCOC(=O)N[C@H]1CCc2c(Cl)c(OC)c(OC)c(OC)c2-c2ccc(SC)c(=O)cc21`, the growth in assay [1] was 3.02% (active); in [2], 9.67% (active); in [3], 25.2%; in [4], -16.7% (active); in assay [5] it was 24.3%; in [6], 24.7%. Further, the growth is 17.5% in assay [7], 3.18% (active) in [8], 72.4% in assay [9] and -13.6% (active) in assay [10].

With `O=C(Nc1ccc(F)cc1)Nc1ccc(NC(=O)c2cc(Cl)nc3ccccc23)cc1`, the growth in assay [1] is 57%; in assay [2] it was 58.5%; in [3], 53.7%; in assay [4], 45.9%; in assay [5] it was 86.9%; in [6] it was 68.1%. The growth in assay [7] is 64.6%; in assay [8], 35.6%; in assay [9] it was 79.8%; in [10], 74.3%.

For the molecule `COc1ccc(CNCCN2C(=O)c3ccc4c5c(ccc(c35)C2=O)C(=O)N(CCNCc2ccc(OC)c(OC)c2OC)C4=O)c(OC)c1OC`, the growth in assay [1] is -41.7% (active); in [2], -10.8% (active); in [3], -73% (active); in [4], -8.31% (active); in assay [5] it was -32.3% (active); in assay [6] it was -2.06% (active). For the same molecule, the growth in assay [7] was -44.8% (active); in assay [8], -47.7% (active); in [9] it was -85.1% (active); in [10], -58.3% (active).

As to `Cc1ccc(-n2cc(-c3ccccc3)c3c2N=NN2CCN=C32)cc1`, the growth in assay [1] is 113%; in assay [2], 87%; in assay [3], 104%; in assay [4], 85.9%; in [5], 109%; in assay [6], 96.8%. Moreover, the growth in assay [7] is 96.5%; in assay [8], 101%; in [9], 113%; in [10] it was 104%.

As to `COc1cc2c(cc1OC)C(=O)/C(=C/c1cc(C)c(O)c(C)c1)S2`, the growth in assay [1] is 25.3%; in assay [2], 12%; in assay [3] it was 71.7%; in [4], 56.9%; in [5] it was -6.02% (active); in assay [6] it was 72.9%. Further, the growth in assay [7] is 18.4%; in [8] it was -3.74% (active); in [9], 70.7%; in [10] it was 19.1%.

Consider `CN1C(=O)NC(c2ccc3c(c2)OCO3)C=C1c1ccccc1` (stereo not given), for which the growth in assay [1] was 94.7%; in assay [2], 76.5%; in [3] it was 88.4%; in [4] it was 102%; in assay [5], 91.2%; in [6] it was 95.6%. Moreover, the growth in [7] is 98.6%; in assay [8], 98.1%; in [9], 98.5%; in assay [10], 96.9%.

As for `O=C1Nc2cc(-c3cccc([N+](=O)[O-])c3)ccc2/C1=C/c1ccc[nH]1`, the growth in assay [1] was 111%; in assay [2], 72.2%; in assay [3] it was 89%; in [4], 39.5%; in assay [5], 82.1%; in assay [6], 97.1%. In addition, the growth in assay [7] is 99.8%; in assay [8] it was 93.5%; in assay [9], 107%; in [10], 89.8%.
